Assay outcomes from PubChem BioAssay.
Sampled rows, rich in hits. Any-hit rate of the full collection: about 1.2%.
Rv3671c inh – Rv3671c (M. tuberculosis) protease inhibition; P9WHR9; inhibition, % at 5.96 µM; hit rate 0.048% among 320,000; AID 2606; in the data active means inhibition above about 38%;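 further: extracellular domain of Rv3671c used as enzyme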
Target sequence (P9WHR9 whole entry, looked up, the tested form may be a part): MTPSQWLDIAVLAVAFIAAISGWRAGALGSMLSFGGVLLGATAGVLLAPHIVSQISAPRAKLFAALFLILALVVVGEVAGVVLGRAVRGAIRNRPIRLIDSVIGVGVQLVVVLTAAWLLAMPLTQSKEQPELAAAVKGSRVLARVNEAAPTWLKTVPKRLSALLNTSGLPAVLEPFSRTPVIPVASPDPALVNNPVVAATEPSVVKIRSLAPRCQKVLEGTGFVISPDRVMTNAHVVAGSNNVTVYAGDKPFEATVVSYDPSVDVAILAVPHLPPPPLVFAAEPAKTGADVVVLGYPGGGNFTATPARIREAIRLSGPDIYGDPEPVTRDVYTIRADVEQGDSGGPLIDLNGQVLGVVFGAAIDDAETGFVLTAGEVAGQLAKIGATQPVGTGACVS
Mtb UGM inh – Mtb UDP-galactopyranose mutase inhibition | P9WIQ1 | inhibition, % at 10 µM | purified UGM, fluorescence polarization probe displacement | hit rate 0.06% among 320,000 | AID 504406; in the data active means inhibition above about 10%, passing the limit was not always enough; inconclusive means no clear call, values can overlap the other calls
CCHFV vOTU inh – blocks the CCHF virus ovarian tumor domain protease. CCHFV vOTU protease, Pep-AMC fluorescence. inhibition, % at 11.5 µM. hit rate 0.55% among 370,000. AID 651958; in the data active means inhibition above about 30%
RecA intein inh – Mtb RecA intein splicing inhibition; hit rate 0.75% among 290,000; AID 2221; cell-free RecA intein splicing, fluorescence; inhibition, % (no concentration beside the values); in the data active means inhibition above about 30%; inconclusive means no clear call, values can overlap the other calls
Mtb betalactam – beta-lactam sensitization of Mtb H37Rv; M. tuberculosis H37Rv growth with meropenem, percent inhibition; inhibition, % at 25 µM; hit rate 0.27% among 330,000; AID 434955;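 further: growth measured after seven days incubation then overnight dye step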
GFP chromo cs – counter-screen: blocks GFP chromophore formation. cell-free GFP chromophore formation, fluorescence. AID 434968. shares compounds with RecA intein inh. EC50, µM. hit rate 83% among 2,100
Numbers stand for hits; . = inactive; ? = inconclusive; / = no result shown. Unless noted, how the calls were made is not given here.

SMILES	Rv3671c inh	Mtb UGM inh	CCHFV vOTU inh	RecA intein inh	Mtb betalactam	GFP chromo cs
CC1=NNC(=O)C1C(c1ccccc1)C1C(=O)NN=C1C (stereo unspecified)	.	.	/	98	.	0.41
COc1ccc(C2=Nc3ccc(C)cc3C(c3ccccc3)N2CC(=O)NN)cc1 (stereo unspecified)	.	.	.	.	.	/
COCCCN1C(=O)[C@H](CC(=O)NCC2CCCCC2)[C@]2(C(=O)OC)CCCCC=C12	/	/	.	/	/	/
COc1ccc(CN2CN3Cc4cc(F)ccc4C3CS2(=O)=O)cc1 (stereo unspecified)	/	/	.	/	/	/
Cc1cccc(C(=O)Nc2nc3ncccn3c2-c2ccc(F)c(F)c2)c1	/	/	.	/	/	/
COC(=O)C1CN(C2CCCC2)CCS(=O)(=O)N1Cc1ccc(F)cc1 (stereo unspecified)	/	/	.	/	/	/
COc1cc(/C=C2/C(=N)N3C(=NC2=O)SN=C3S(C)(=O)=O)ccc1OS(=O)(=O)c1ccccc1	.	.	/	.	.	/
CCN(CC)c1ccc2c(c1)CCCN2	.	.	/	33	.	.
COc1ccc(N2C(=O)C(Cl)=C(N3CCOCC3)C2=O)cc1	.	.	.	74	.	8.7
C=CC[C@@]1(c2ccc(Br)cc2OC)Oc2ccccc2-c2nccnc21	/	/	.	/	/	/
COc1ccc(C(=O)c2c(C(F)(F)F)oc3c2C(=O)c2ccccc2C3=O)cc1	.	.	/	87	.	0.13
O=C(OC12CCCN(C1)/C(=C/c1cccc(Cl)c1)C2)c1ccccc1 (stereo unspecified)	/	/	.	/	/	/
CC(C)(C)c1ccc(NC(=O)COC(=O)c2ccc([N+](=O)[O-])s2)cc1	.	.	.	/	.	/
CCOc1cc(C(c2c(C)[nH][nH]c2=O)c2c(C)[nH][nH]c2=O)ccc1OS(=O)(=O)c1ccc(C)cc1	.	.	.	97.4	.	0.493
O=[N+]([O-])c1cncc([N+](=O)[O-])c1Nc1cccc(O)c1	.	.	.	46.1	.	15.6
CCOc1cc(/C=C2/NC(=S)NC2=O)ccc1OCc1ccc([N+](=O)[O-])cc1	.	.	.	.	.	/
O=C(CSc1nnc(-c2ccccn2)n1-c1ccc(Cl)cc1)Nc1cccc2ccccc12	/	/	.	/	/	/
CCOc1ccc(C(c2c(C)[nH][nH]c2=O)c2c(C)[nH][nH]c2=O)cc1OC	.	.	.	94.5	.	0.442
O=C(c1ccncc1)N1CCC(Oc2cccnc2)CC1	/	/	.	/	/	/
C=CCN1[C@H](C)COc2cccc(N3CCCC3)c2S1(=O)=O	/	/	.	/	/	/
Cc1ccc2c(c1)c1c(n2CC(O)CNC(CO)(CO)CO)CCCC1 (stereo unspecified)	.	.	.	/	.	/
N#CC1=C(N)Oc2n[nH]c(-c3ccccc3)c2C1c1cccnc1 (stereo unspecified)	.	.	.	80	.	17
COC(=O)C(C(C)=O)C1=C/C(=N\S(=O)(=O)c2ccc(C)cc2)c2ccccc2C1=O (stereo unspecified)	.	.	/	.	.	/
Cc1ccc(-c2[nH]nc3c2C(c2cccnc2)C(C#N)=C(N)O3)cc1 (stereo unspecified)	.	.	.	69	.	13
CC(C)c1[nH]nc2c1C1(CCN(Cc3ccccc3)CC1)C(C#N)=C(N)O2	.	.	.	67.5	.	21.3
SMILES	Rv3671c inh	Mtb UGM inh	CCHFV vOTU inh	RecA intein inh	Mtb betalactam	GFP chromo cs
Cc1ccc2c(c1)c1c3n2CCN(C(=O)CCl)C3CCC1 (stereo unspecified)	.	.	.	73.5	.	7.27
CCOC(=O)CNc1nnc(SCC(=O)OCC)[nH]c1=O	.	.	.	41.5	.	6.34
O=C1/C(=C\c2cc([N+](=O)[O-])ccc2O)SC(=S)N1Cc1ccc(Cl)cc1	.	.	.	51.8	.	35.3
CCCCCCCCCCOC(=O)Cn1c(COc2ccccc2OC)[n+](C)c2ccccc21	.	.	.	49	.	12
O=C(CCl)N1N=C(c2cccs2)CC1c1ccco1 (stereo unspecified)	.	.	.	63	.	31
CCOc1cc(C2C(C#N)=C(N)Oc3n[nH]c(-c4ccccc4)c32)ccc1O (stereo unspecified)	.	.	.	83	.	6.4
CCC(C)[C@H](NC(=O)NC1CCN(Cc2ccccc2)CC1)C(=O)OC (stereo partly specified)	.	.	.	38.1	.	.
O=C1NC[C@H](CCCCN2C[C@H](Cc3ccc(O)cc3)N(CC3CCCCC3)C(=O)C2=O)N(CCC2CCCCC2)C1=O	/	/	.	/	/	/
Cc1ccc(S(=O)(=O)NC(=O)Nc2ccc(N(C)C)cc2)cc1	.	.	50	49	.	19
